The record followed here is PubChem BioAssay (EPA / NIEHS).

Activity calls are given as the source filed them. Rule for the calls: active = hit-call score of the fitted dose curve at least 0.9, where 1 is the maximum; inactive = score below 0.9.

Read-out in one test: Plasminogen activator inhibitor-1 (PAI1), SERPINE1 (gene 5054)
Put plainly: BSK_BE3C_PAI1: BioMAP Diversity Plus: BE3C Assay for Plasminogen activator inhibitor-1 (PAI1) Biomarker Activity (AID 2283037). The note with it: primary human bronchial epithelial cells; actives raise or lower the signal. In short, it runs like this:
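Human primary bronchial epithelial cells were exposed to chemical for 24 h, then PAI-1 was quantified by ELISA. Activity was fitted bidirectionally relative to the DMSO negative control baseline.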
On to `COC(=O)c1ccccc1O`, for which the result was inactive.
On the same count and under the same terms, as for `COCCOCCOCCOC`, the entry is “inactive”.
As for `O=c1[nH]c2ccc(S(=O)CCN3CCC(Cc4ccc(F)cc4)CC3)cc2o1` (stereo not given), the result was inactive.
Consider `O=C(O)CC(O)C(=O)O` (stereo not given), for which the result was inactive.
On to `CC(C)CC(C)(O)C#CC(C)(O)CC(C)C` (stereo not given), for which the result was inactive.
Still for that read-out and setting: as for `CC/C(=C\C(=N/O)C(N)=O)C(C)[N+](=O)[O-]` (stereo not given), the entry is “inactive”; as for `COCCOc1cc2cc(C(=O)NC3CCN(C(C)C)CC3)n(CC(=O)Nc3ccc(Cl)cn3)c2cn1`, “inactive”.
In the case of `COC(=O)CC(=O)OC`, the result was inactive.
With `C1N2CN3CN1CN(C2)C3`, the result was inactive.
Still for that read-out and setting: as for `CNCc1ccc(NC(=O)c2c[nH]c3c2C(=O)CCC3)cc1`, the entry is “inactive”; as for `CC(=O)OC[C@H]1O[C@@](COC(C)=O)(O[C@H]2O[C@H](COC(C)=O)[C@@H](OC(C)=O)[C@H](OC(C)=O)[C@H]2OC(C)=O)[C@@H](OC(C)=O)[C@@H]1OC(C)=O`, “inactive”.
Same read-out and setting: under `O=C(O)c1cc(N=Nc2ccc(S(=O)(=O)Nc3ccccn3)cc2)ccc1O` stands “inactive”.
With `CCCCCCCCO`, the outcome was inactive.
Still for that read-out and setting: under `CN(C)c1ccc(Cc2ccc(N(C)C)cc2)cc1` stands “inactive”; under `C[C@](N)(Cc1ccc(O)c(O)c1)C(=O)O`, “inactive”.
On to `CCOCCOCCOCCO`, for which the outcome was inactive.
On the same count and under the same terms, under `CC[C@H]1CC[C@H](NCc2cc3c(cc2OC)[C@H]2C[C@H]2C(=O)N3C)[C@H](c2ccccc2)N1` stands “inactive”; under `Nc1ccc(Nc2ccccc2)cc1`, “inactive”.
As a reminder, the AC50 is the concentration giving half of the maximal activity seen. Take `On1ccccc1=S`: the AC50 is 3.45 µM (active).
`CCOC(=O)CC(CC(=O)OCC)(OC(C)=O)C(=O)OCC`: the outcome was inactive.
For the molecule `O=C(O)c1cccc(Oc2ccccc2)c1`, the outcome was inactive.

Read-out in another test: urokinase plasminogen activator (uPA), PLAU (gene 5328)
The test is described as follows: BSK_BE3C_uPA: BioMAP Diversity Plus: BE3C Assay for urokinase plasminogen activator (uPA) Biomarker Activity (AID 2283038).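 For outcome: uPA protein level quantified by ELISA in cell cultures; uPA read one day after compound addition.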 The following applies: primary human bronchial epithelial cells; actives raise or lower the signal. The essentials:
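Bronchial epithelial cells (human, primary); chemical 24 h; uPA by ELISA; bidirectional fit vs DMSO. SRB (0.1%, after 10% TCA fixation, 560 nm) in parallel cultures for cytotoxicity.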
On to `Clc1nc(Cl)c(Cl)c(Cl)c1Cl`, for which the result was inactive.
Still for that read-out and setting: under `CC[C@H]1OC(=O)[C@H](C)[C@@H](O[C@H]2C[C@@](C)(OC)[C@@H](O)[C@H](C)O2)[C@H](C)[C@@H](O[C@@H]2O[C@H](C)C[C@H](N(C)C)[C@H]2O)[C@](C)(O)C[C@@H](C)C(=O)[C@H](C)[C@@H](O)[C@]1(C)O` stands “inactive”.
As for `CCOc1cccc(-n2cc(C(=O)N3CCN(c4cc(C(=O)O)c5ccccc5c4)CC3)nc2-c2ccc(C)cc2)c1`, the concentration at half-maximal activity (AC50) is 16.8 µM (active).
For the molecule `CC(C)CCCCCCOC(=O)c1ccc(C(=O)OCCCCCCC(C)C)c(C(=O)OCCCCCCC(C)C)c1`, the outcome was inactive.
For the molecule `Cc1[nH]cnc1C[C@H]1CCc2c(C)c3ccccc3n2C1=O`, the outcome was inactive.
Same read-out and setting: under `Oc1ccc2c(c1)-c1ccccc1C2` stands “inactive”; under `CCCN(C1CCN(C(=O)C2CCNCC2)CC1)[C@@H]1CCc2ccc(OC)cc2C1`, “inactive”; under `COC(=O)c1ccccc1O`, “inactive”.
On the same count and under the same terms, as for `COCCOCCOCCOC`, the entry is “inactive”; as for `O=c1[nH]c2ccc(S(=O)CCN3CCC(Cc4ccc(F)cc4)CC3)cc2o1` (stereo not given), “inactive”; as for `O=C(O)CC(O)C(=O)O` (stereo not given), “inactive”.
Still for that read-out and setting: as for `CC(C)CC(C)(O)C#CC(C)(O)CC(C)C` (stereo not given), the entry is “inactive”; as for `CC/C(=C\C(=N/O)C(N)=O)C(C)[N+](=O)[O-]` (stereo not given), “inactive”; as for `COCCOc1cc2cc(C(=O)NC3CCN(C(C)C)CC3)n(CC(=O)Nc3ccc(Cl)cn3)c2cn1`, “inactive”.
`COC(=O)CC(=O)OC`: the result was inactive.
In the case of `C1N2CN3CN1CN(C2)C3`, the outcome was inactive.
For `CNCc1ccc(NC(=O)c2c[nH]c3c2C(=O)CCC3)cc1`, the result was inactive.
Consider `CC(=O)OC[C@H]1O[C@@](COC(C)=O)(O[C@H]2O[C@H](COC(C)=O)[C@@H](OC(C)=O)[C@H](OC(C)=O)[C@H]2OC(C)=O)[C@@H](OC(C)=O)[C@@H]1OC(C)=O`, for which the result was inactive.
Turning to `O=C(O)c1cc(N=Nc2ccc(S(=O)(=O)Nc3ccccn3)cc2)ccc1O`, the result was inactive.
Same read-out and setting: as for `CCCCCCCCO`, the entry is “inactive”; as for `CN(C)c1ccc(Cc2ccc(N(C)C)cc2)cc1`, “inactive”.
As for `C[C@](N)(Cc1ccc(O)c(O)c1)C(=O)O`, the result was inactive.
On to `CCOCCOCCOCCO`, for which the result was inactive.
The same measure, in the same setting: under `CC[C@H]1CC[C@H](NCc2cc3c(cc2OC)[C@H]2C[C@H]2C(=O)N3C)[C@H](c2ccccc2)N1` stands “inactive”.
Consider `Nc1ccc(Nc2ccccc2)cc1`, for which the result was inactive.
As for `On1ccccc1=S`, the AC50 was 5.4 µM (active).
As for `CCOC(=O)CC(CC(=O)OCC)(OC(C)=O)C(=O)OCC`, the outcome was inactive.
The same measure, in the same setting: as for `O=C(O)c1cccc(Oc2ccccc2)c1`, the entry is “inactive”; as for `Cn1cnc([N+](=O)[O-])c1Sc1ncnc2nc[nH]c12`, “inactive”.

Read-out in the next test: Urokinase-type plasminogen activator receptor (uPAR), PLAUR (gene 5329)
Put plainly: BSK_BE3C_uPAR: BioMAP Diversity Plus: BE3C Assay for Urokinase-type plasminogen activator receptor (uPAR) Biomarker Activity (AID 2283039).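 For outcome: uPAR protein level measured by ELISA on the cells; cells exposed to compound for one day before measurement.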 The note with it: primary human bronchial epithelial cells; actives raise or lower the signal. The essentials:
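Primary human bronchial epithelial cells were dosed with chemical and harvested 24 h later; uPAR was quantified by ELISA. Activity was fitted bidirectionally against DMSO as negative control and baseline.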
As for `CCOc1cccc(-n2cc(C(=O)N3CCN(c4cc(C(=O)O)c5ccccc5c4)CC3)nc2-c2ccc(C)cc2)c1`, the half-maximal activity concentration (AC50) is 15.7 µM (active).
On the same count and under the same terms, as for `Cc1[nH]cnc1C[C@H]1CCc2c(C)c3ccccc3n2C1=O`, the figure is 24.1 µM (active).
For the molecule `Oc1ccc2c(c1)-c1ccccc1C2`, the result was inactive.
Turning to `CCCN(C1CCN(C(=O)C2CCNCC2)CC1)[C@@H]1CCc2ccc(OC)cc2C1`, the result was inactive.
The same measure, in the same setting: under `COCCOCCOCCOC` stands “inactive”; under `O=c1[nH]c2ccc(S(=O)CCN3CCC(Cc4ccc(F)cc4)CC3)cc2o1` (stereo not given), “inactive”; under `O=C(O)CC(O)C(=O)O` (stereo not given), “inactive”.
In the case of `CC/C(=C\C(=N/O)C(N)=O)C(C)[N+](=O)[O-]` (stereo not given), the outcome was inactive.
Consider `COCCOc1cc2cc(C(=O)NC3CCN(C(C)C)CC3)n(CC(=O)Nc3ccc(Cl)cn3)c2cn1`, for which the outcome was inactive.
As for `COC(=O)CC(=O)OC`, the result was inactive.
Same read-out and setting: under `CNCc1ccc(NC(=O)c2c[nH]c3c2C(=O)CCC3)cc1` stands “inactive”; under `CC(=O)OC[C@H]1O[C@@](COC(C)=O)(O[C@H]2O[C@H](COC(C)=O)[C@@H](OC(C)=O)[C@H](OC(C)=O)[C@H]2OC(C)=O)[C@@H](OC(C)=O)[C@@H]1OC(C)=O`, “inactive”; under `O=C(O)c1cc(N=Nc2ccc(S(=O)(=O)Nc3ccccn3)cc2)ccc1O`, “inactive”.
On the same count and under the same terms, as for `CN(C)c1ccc(Cc2ccc(N(C)C)cc2)cc1`, the entry is “inactive”.
For the molecule `C[C@](N)(Cc1ccc(O)c(O)c1)C(=O)O`, the result was inactive.
For the molecule `CCOCCOCCOCCO`, the outcome was inactive.
Still for that read-out and setting: as for `Nc1ccc(Nc2ccccc2)cc1`, the entry is “inactive”.
With `On1ccccc1=S`, the half-maximal activity concentration (AC50) was 9.61 µM (active).
On to `CCOC(=O)CC(CC(=O)OCC)(OC(C)=O)C(=O)OCC`, for which the outcome was inactive.
Still for that read-out and setting: as for `O=C(O)c1cccc(Oc2ccccc2)c1`, the entry is “inactive”.
